PubChem BioAssay (Tox21)
Where “and” joins values, the source holds several entries; their conditions need not be identical. Equal values may be shown once. Inconclusive results are not listed. Where a call stands in place of a potency, no number is given. Some structures have more than one record in an assay (separate samples or runs), and their calls can disagree. Calls of active or inactive are those of the source. Unless noted, calls come from the whole dose curve; as a rule, active = well fitted curve in the direction sought with a large enough effect in the repeat runs; inconclusive = weak or mixed curves; inactive = no such curve, though single readings can be large; an effect the other way counts as inactive or inconclusive.

Experiments:
[1] = qHTS assay to identify small molecule antagonists of the estrogen related receptor (ERR) signaling pathway from Tox21 library - cell viability counter screen (AID 1224834); note: nearly all actives have a fitted effect of over 30% in size; note: potency is the fitted concentration of half-maximal effect
In short: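 ERR reporter cells were plated 6 h before compound addition, then exposed to test compounds in DMSO for 17.5 h at 37 C. Viability was read as CellTiter-Fluor fluorescence after a 30-minute incubation at 37 C.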

[2] = molecular target: Luciferin 4-monooxygenase (Photinus pyralis) (UniProt P08659); test: qHTS assay to identify small molecule inhibitors of firefly luciferase (AID 1224835); note: nearly all actives have a fitted effect of over 25% in size; note: potency is the fitted concentration of half-maximal effect
In short: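 Biochemical qHTS: compounds run as interplate titrations against purified firefly enzyme, with D-luciferin and ATP each at its KM concentration. Light output recorded by CCD imaging.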

[3] = qHTS assay to identify small molecule agonists of the constitutive androstane receptor (CAR) signaling pathway - cell viability counter screen (AID 1224836); note: nearly all actives have a fitted effect of over 45% in size; note: potency is the fitted concentration of half-maximal effect
In short: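 Multiplexed viability check: HepG2-CYP2B6-hCAR cells, 15-point compound dosing, 0.75 uM PK11195 final, 23 h at 37 C, CellTiter-Fluor fluorescence.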

[4] = qHTS assay to identify small molecule antagonists of the constitutive androstane receptor (CAR) signaling pathway - cell viability counter screen (AID 1224837); note: nearly all actives have a fitted effect of over 45% in size; note: potency is the fitted concentration of half-maximal effect
In short: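 HepG2 cells stably expressing hCAR and a CYP2B6-2.2kb reporter were plated and pre-incubated 4 hr at 37 C/5% CO2, then given compounds at 15 concentrations plus 50 nM CITCO (final). After 23 hr, viability was read by CellTiter-Fluor fluorescence.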

[5] = molecular target: Nuclear receptor subfamily 1 group I member 3 (Homo sapiens) (UniProt Q14994); test: qHTS assay to identify small molecule antagonists of the constitutive androstane receptor (CAR) signaling pathway (AID 1224838); note: nearly all actives have a fitted effect of over 40% in size; note: potency is the fitted concentration of half-maximal effect
In short: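 HepG2 cells stably co-transfected with hCAR and a CYP2B6-2.2kb luciferase reporter were seeded 4 h before compound addition at 15 concentrations. Cells were stimulated with 50 nM CITCO (final) for 24 h at 37 C; luciferase luminescence was then read.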

[6] = molecular target: Nuclear receptor subfamily 1 group I member 3 (Homo sapiens) (UniProt Q14994); test: qHTS assay to identify small molecule agonists of the constitutive androstane receptor (CAR) signaling pathway (AID 1224839); note: nearly all actives have a fitted effect of over 15% in size; note: potency is the fitted concentration of half-maximal effect
In short: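 Using human hepatoma HepG2 cells engineered with hCAR and a CYP2B6-2.2kb reporter, 15-concentration compound series were incubated 24 h alongside PK11195 at 0.75 uM final, with luminescence quantified afterwards.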

[7] = qHTS assay to identify small molecule antagonists of the estrogen related receptor signaling pathway with the pleiotropic PPARgamma coactivator (PGC) from Tox21 10K library - cell viability counter screen (AID 1224840; active = well fitted cell-killing curve with a large enough effect in the repeat runs, not every such curve was filed as active; note: nearly all actives have a fitted effect of over 40% in size; note: potency is the fitted concentration of half-maximal effect)
In short: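 PGC/ERR cells were seeded at 2,000 cells/well and left 6 hours at 37 C/5% CO2 before pin-tool addition of compounds in DMSO. After 17.5 hours at 37 C, CellTiter-Fluor was added and fluorescence read 30 minutes later.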

[8] = molecular target: Thyrotropin receptor (Homo sapiens) (UniProt P16473); test: qHTS assay to identify small molecule agonists of the thyroid stimulating hormone receptor (TSHR) signaling pathway (AID 1224843; calls by dose curve; note: nearly all actives have a fitted effect of over 45% in size)
In short: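 Steps: seed 800 TSHR-HEK293 cells per well; add test compound and hold 30 min at ambient temperature; dispense cAMP-d2 then anti-cAMP cryptate; incubate 1 h at ambient; measure fluorescence intensity.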

[9] = qHTS assay to identify small molecule antagonists of the estrogen related receptor signaling pathway with the pleiotropic PPARgamma coactivator (PGC) from Tox21 10K library (AID 1224841; call rule not given here; note: actives are mostly falling curves and most rising ones were filed inactive; nearly all actives have a fitted effect of over 50% in size; note: potency is the fitted concentration of half-maximal effect)
In short: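 PGC/ERR reporter cells were seeded at 2,000 cells/well and held 6 hours at 37 C/5% CO2 before pin-tool addition of compounds in DMSO. After 18 hours at 37 C, One-Glo was added and luminescence read after 30 minutes at room temperature.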

[10] = qHTS assay to identify small molecule agonists of the estrogen related receptor signaling pathway with the pleiotropic PPARgamma coactivator (PGC) from Tox21 10K library (AID 1224842); note: nearly all actives have a fitted effect of over 15% in size
In short: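 PGC/ERR reporter cell line, 2,000 cells per well, incubated 6 h at 37 C before 23 nL compound in DMSO was added. After 18 h at 37 C, One-Glo luminescence read following 30 min at room temperature.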

Thyrotropin receptor (Homo sapiens), sequence (P16473 whole entry, looked up): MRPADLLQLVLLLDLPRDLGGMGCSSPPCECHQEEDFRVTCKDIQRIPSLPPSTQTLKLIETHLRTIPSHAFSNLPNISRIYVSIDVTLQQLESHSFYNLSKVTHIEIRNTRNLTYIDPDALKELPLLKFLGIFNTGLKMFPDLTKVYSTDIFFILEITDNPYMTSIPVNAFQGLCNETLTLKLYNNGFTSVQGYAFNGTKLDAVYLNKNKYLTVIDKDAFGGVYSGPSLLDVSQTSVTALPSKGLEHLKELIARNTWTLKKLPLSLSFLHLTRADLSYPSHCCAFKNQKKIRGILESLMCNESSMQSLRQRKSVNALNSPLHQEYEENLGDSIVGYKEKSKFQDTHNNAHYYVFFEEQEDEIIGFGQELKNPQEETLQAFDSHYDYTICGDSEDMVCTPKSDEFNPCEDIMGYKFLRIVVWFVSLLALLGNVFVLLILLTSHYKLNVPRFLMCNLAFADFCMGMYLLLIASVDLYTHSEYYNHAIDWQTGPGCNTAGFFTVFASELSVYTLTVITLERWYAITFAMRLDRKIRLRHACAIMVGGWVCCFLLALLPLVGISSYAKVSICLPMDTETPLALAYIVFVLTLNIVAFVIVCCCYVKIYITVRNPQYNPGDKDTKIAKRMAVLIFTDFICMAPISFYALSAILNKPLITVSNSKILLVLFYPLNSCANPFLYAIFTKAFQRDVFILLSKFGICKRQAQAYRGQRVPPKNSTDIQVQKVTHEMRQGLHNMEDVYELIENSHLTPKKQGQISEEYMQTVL
Luciferin 4-monooxygenase (Photinus pyralis), sequence (P08659 whole entry, looked up): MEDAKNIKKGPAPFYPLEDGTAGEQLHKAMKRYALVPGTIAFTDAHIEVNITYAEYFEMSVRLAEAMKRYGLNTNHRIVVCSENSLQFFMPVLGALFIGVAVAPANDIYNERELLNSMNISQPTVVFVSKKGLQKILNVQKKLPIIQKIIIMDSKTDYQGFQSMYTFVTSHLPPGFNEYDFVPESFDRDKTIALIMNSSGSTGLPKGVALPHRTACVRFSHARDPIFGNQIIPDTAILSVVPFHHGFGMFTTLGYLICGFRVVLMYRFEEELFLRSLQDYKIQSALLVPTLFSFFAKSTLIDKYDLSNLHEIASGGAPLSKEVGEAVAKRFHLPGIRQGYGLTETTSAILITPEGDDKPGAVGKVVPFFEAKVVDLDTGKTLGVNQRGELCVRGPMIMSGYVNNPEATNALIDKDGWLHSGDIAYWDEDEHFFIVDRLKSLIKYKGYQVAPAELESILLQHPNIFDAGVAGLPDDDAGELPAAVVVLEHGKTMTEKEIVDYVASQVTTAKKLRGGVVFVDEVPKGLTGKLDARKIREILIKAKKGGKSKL
Nuclear receptor subfamily 1 group I member 3 (Homo sapiens), sequence (Q14994 whole entry, looked up): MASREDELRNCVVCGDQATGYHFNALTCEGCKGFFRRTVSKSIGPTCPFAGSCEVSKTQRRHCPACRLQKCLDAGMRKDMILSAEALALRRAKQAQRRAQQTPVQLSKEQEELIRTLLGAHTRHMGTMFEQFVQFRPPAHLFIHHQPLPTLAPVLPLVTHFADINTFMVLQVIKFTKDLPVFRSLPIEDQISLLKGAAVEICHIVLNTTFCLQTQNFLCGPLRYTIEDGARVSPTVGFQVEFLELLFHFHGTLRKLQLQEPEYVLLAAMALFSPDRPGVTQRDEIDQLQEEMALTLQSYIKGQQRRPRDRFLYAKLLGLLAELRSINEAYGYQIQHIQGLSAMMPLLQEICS

Row | SMILES | Potency [1] | Potency [2] | Potency [3] | Potency [4] | Potency [5] | Potency [6] | Potency [7] | Potency [8] | Potency [9] | Potency [10]
1 | C=CC(C)(O)CCC=C(C)C (configuration not stated) | inactive | inactive | inactive | inactive | inactive | inactive | inactive | inactive | – | –
2 | Nc1cc(Cl)c(N)c(Cl)c1 | inactive | inactive | inactive | inactive | inactive | inactive | inactive | inactive | – | –
3 | NC[C@H](O)c1ccc(O)c(O)c1 | inactive | inactive | inactive | inactive | – | – | inactive | – | – | –
4 | COc1ccc2nc(N)sc2c1 | inactive | 35.6 µM (active) and 31.7 µM (active) | inactive | inactive | inactive | 54.5 µM (active) and 27.3 µM (active) | inactive | inactive | – | –
5 | Cc1ccc(C(C)(C)C)cc1 | inactive | inactive | inactive | inactive | inactive | inactive | inactive | inactive | – | –
6 | CC(=O)O[C@]1(C(C)=O)CC[C@H]2[C@@H]3C=C(Cl)C4=CC(=O)CC[C@]4(C)[C@H]3CC[C@@]21C | 61 µM (active) | inactive | inactive | inactive | inactive | inactive | inactive | inactive | – | –
7 | CC(C)(Oc1ccc(Cl)cc1)C(=O)O | inactive | inactive | inactive | inactive | inactive | inactive | inactive | inactive | – | –
8 | C=CCNCC=C | inactive | inactive | inactive | inactive | – | – | inactive | – | – | –
9 | OC[C@H]1O[C@@H]2O[C@H]3[C@H](O)[C@@H](O)[C@@H](O[C@H]4[C@H](O)[C@@H](O)[C@@H](O[C@H]5[C@H](O)[C@@H](O)[C@@H](O[C@H]6[C@H](O)[C@@H](O)[C@@H](O[C@H]7[C@H](O)[C@@H](O)[C@@H](O[C@H]1[C@H](O)[C@H]2O)O[C@@H]7CO)O[C@@H]6CO)O[C@@H]5CO)O[C@@H]4CO)O[C@@H]3CO | inactive | inactive | inactive | inactive | inactive | inactive | inactive | inactive | – | –
10 | CC(=O)Nc1ccc2c(c1)Cc1cc(NC(C)=O)ccc1-2 | inactive | inactive | inactive | inactive | inactive | inactive and 7.7 µM (active) | inactive | inactive | – | –
11 | COc1cc([C@H]2Oc3cc([C@H]4Oc5cc(O)cc(O)c5C(=O)[C@@H]4O)ccc3O[C@@H]2CO)ccc1O | 48.4 µM (active) and inactive | inactive | inactive | inactive | – | – | 54.3 µM (active) and inactive | – | inactive | –
12 | CCC(Cc1c(I)cc(I)c(N)c1I)C(=O)O (configuration not stated) | inactive | inactive | inactive | inactive | inactive | 47 µM (active) | inactive | inactive | – | –
13 | C[C@]12C=CC(=O)C=C1CC[C@H]1[C@@H]3C[C@@H](O)[C@](O)(C(=O)CO)[C@@]3(C)C[C@H](O)[C@@]12F | inactive | inactive | inactive | inactive | – | – | inactive | inactive | inactive | inactive
14 | Cc1ccc(S(=O)(=O)O)cc1C | inactive | inactive | inactive | inactive | inactive | inactive | inactive | inactive | – | –
15 | Nc1cc([N+](=O)[O-])ccc1C(=O)O | inactive | 64.6 µM (active) and 35.6 µM (active) | inactive | inactive | inactive | inactive | inactive | inactive | – | –
16 | C1COCCN1 | inactive | inactive | inactive | inactive | inactive | inactive | inactive | inactive | – | –
17 | CCCCCCCCCCCCO | inactive | 31.3 µM (active) | inactive | inactive | inactive | inactive | inactive | inactive | – | –
18 | NCCS(=O)(=O)O | inactive | 41.5 µM (active) and inactive | inactive | inactive | inactive | – | inactive | inactive | – | –
19 | Cc1ccc(C)c(O)c1 | inactive | inactive | inactive | inactive | inactive | inactive | inactive | inactive | – | –
20 | O=C(O)CCCC(=O)O | inactive | inactive | inactive | inactive | inactive | inactive | inactive | inactive | – | –
21 | CCCN1C=CN(C)C1 | inactive | inactive | inactive | inactive | inactive | inactive | inactive | inactive | – | –
22 | Clc1ccc(Sc2cc(Cl)c(Cl)cc2Cl)cc1 | inactive | inactive | inactive | inactive | inactive | inactive | inactive | inactive | – | –
23 | NCCOCCO | inactive | inactive | inactive | inactive | – | – | inactive | – | inactive | –
24 | Nc1ccc2c(O)cc(S(=O)(=O)O)cc2c1 | 27.3 µM (active) and 30.6 µM (active) | 63.4 µM (active) and 44.8 µM (active) | 21.7 µM (active) | 19.4 µM (active) and 68.6 µM (active) | 3.86 µM (active) and 686 nM (active) | inactive | – | inactive | 15.4 µM (active) | –
25 | O=C(O)c1cc(=O)[nH]c(=O)[nH]1 | inactive | inactive | inactive | inactive | – | – | inactive | inactive | inactive | inactive
26 | O=C(O)COCCN1CCN(C(c2ccccc2)c2ccc(Cl)cc2)CC1 (configuration not stated) | inactive | inactive | inactive | inactive | inactive | inactive | inactive | inactive | – | –
